# Assay results: PubChem BioAssay AID738 (SRMLSC, 2007)
# Screen size: about 98,000 compounds; about 4,900 (5%) were called active. This is one part of a sample in which actives are shown more often than they occur. Values without a mark were called inactive. Rule as the data show it: active = inhibition above about 30%; inactive = the rest.
# Experiment: yeast control strain growth suppression – counter-screen for post-Golgi transport modulator project, primary screen (AID 738)
# Details: efflux-deficient yeast background strain, growth absorbance A615, 16 h; at 10 µM; stronger effect = higher value
row,Compound,inhibition
1,O=C(CN1C(=O)NC(Cc2ccccc2)(Cc2ccccc2)C1=O)NCC1CCCCC1,16.1%
2,COc1cc(/C=C(/NC(=O)c2ccccc2)C(=O)Nc2cccc(O)c2)c([N+](=O)[O-])cc1OC,15.7%
3,CC(=O)N1CCN(C(=O)Nc2cccc(C(F)(F)F)c2)CC1,-1.91%
4,Cn1c(=O)n(C)c2cc(C(=O)Nc3ccc4c(c3)OCO4)ccc21,1.14%
5,COc1ccc(C(c2nnnn2Cc2cccs2)N2CCN(c3ccccc3)CC2)cc1OC (configuration not stated),11.7%
6,C=CCn1c(-c2ccc3[nH]c(C)c(C)c3c2)n[nH]c1=S,3.87%
7,CCC(=O)Nc1ccccc1N1CCN(S(C)(=O)=O)CC1,13.1%
8,O=C1c2cccc3cccc(c23)N1CN1CCN(c2ccccn2)CC1,32.2% (active)
9,Cn1nc([N+](=O)[O-])nc1Sc1ccc(C(C)(C)C)cc1,11.6%
10,O=C(c1ccc(F)cc1)c1c[nH]c(C(=O)NCc2cccnc2)c1,1.34%
11,CSc1ccc(C#N)cc1NC(=O)c1ccc(Cl)cc1,-4.75%
12,CC1=CC(C)(C)N(C(=O)CSc2nccn2C)c2cc(C)ccc21,1.07%
13,O=C(Nc1ccc2c(c1)CCC2)c1cccc(S(=O)(=O)N2CCN(c3ccc(F)cc3)CC2)c1,17.8%
14,O=C1CC(NNc2ccccc2)C(=O)N1c1cccc(Cl)c1 (configuration not stated),-2.74%
15,O=C(c1ccccn1)c1ncc(C(F)(F)F)cc1Cl,5.57%
16,O=C(CCS(=O)(=O)c1cccc2nsnc12)N1CCN(c2ccccc2F)CC1,30.8% (active)
17,O=C(CSc1ncnc2c1cnn2CCc1ccccc1)Nc1ccc(F)cc1,-3.75%
18,CCOC(=O)C1CN(S(=O)(=O)c2ccc(F)cc2)C1,-2.08%
19,CCOC(=O)CNC(=O)CSc1nnnn1-c1cc(C)ccc1C,3.59%
20,CCN(CC)S(=O)(=O)c1cc([N+](=O)[O-])ccc1NNC(=O)Nc1ccccc1,5.17%
21,COc1cccc(/C=N/NC(=O)c2cccc([N+](=O)[O-])c2)c1OS(=O)(=O)c1ccc(C)cc1,6.93%

row,Compound,inhibition
1,Cn1c(C(=O)NCCCN2CCCCC2)cc2sccc21,2.29%
2,CCN(CC)c1nc(-c2ccccc2)cc(C(F)(F)F)c1C#N,13.7%
3,CCOC(=O)c1cc2sccc2n1Cc1ccc(C#N)cc1,33.7% (active)
4,O=C(NC1CCCCC1)C1CCCN(S(=O)(=O)c2cccs2)C1 (configuration not stated),-12.5%
5,CCC(c1nnnn1Cc1ccco1)N(Cc1cc2cc(OC)ccc2[nH]c1=O)C1CCCCC1 (configuration not stated),29.9%
6,COc1ccc(-c2nc(CS(=O)CC(=O)N3CCc4ccccc4C3)c(C)o2)cc1 (configuration not stated),4.85%
7,CC(C)CCn1c(CN(C)Cc2ccccc2)nc2c1c(=O)n(C)c(=O)n2C,9.18%
8,COc1cccc(NC(=O)c2nn(C34CC5CC(CC(C5)C3)C4)cc2[N+](=O)[O-])c1,26.5%
9,CC(=O)Nc1ccccc1C(=O)C(=O)Nc1ccc(F)cc1,4.22%
10,CC1CCN(CC(=O)c2c[nH]c3ccccc23)CC1,6.25%
11,O=C1c2ccccc2C(=O)c2c1cccc2N1CCN(CCO)CC1,9.4%
12,COc1ccc2c(c1)OC(O)(C(F)(F)C(F)F)CC2=O (configuration not stated),34.1% (active)
13,COc1ccc(NC(=S)N2N=CCC2c2ccccc2)cc1 (configuration not stated),10.8%
14,CCOC(=O)N1CCN(CC(=O)Nc2cc(C)nn2-c2nc3ccccc3s2)CC1,42% (active)
15,CC(CN1CCOCC1)c1ccccc1 (configuration not stated),5.77%
16,Cc1ccc(-c2n[nH]c(=S)n2/N=C/c2cc3c(cc2[N+](=O)[O-])OCO3)cc1,-11.7%
17,O=C(CSc1nnc(-c2cccs2)n1-c1ccccc1)NCc1ccco1,6.51%
18,S=C(NCCC1=CCCCC1)Nc1ccccc1,2.15%
19,COc1ccc(NC(C)=O)cc1NC(=O)CN1CCN(C2c3ccccc3-c3ccccc32)CC1,89.2% (active)
20,Cc1ccc(NC(=O)N2CCC(O)(c3cccnc3)CC2)cc1,-0.9%
21,Cc1ccccc1OCc1nnc(SCC(=O)N2c3ccccc3Sc3ccc(Cl)cc32)o1,5.3%

row,Compound,inhibition
1,COCCN(C(=O)c1ccco1)c1nnc(-c2ccc(OC)cc2)s1,10%
2,Cc1ccc(NS(=O)(=O)c2c(C)[nH]c(=O)[nH]c2=O)cc1C,11.7%
3,CCC(C)(C)n1nnnc1C(c1ccccc1OC)N1CCSCC1 (configuration not stated),17.9%
4,Cc1nc2ccccc2c2oc(C(=O)NCC3CCCO3)cc12 (configuration not stated),5.49%
5,O=C(Nc1nnc(SCc2ccc(Cl)cc2Cl)s1)C1COc2ccccc2O1 (configuration not stated),5%
6,CCCc1ccc(OCC(=O)NNC(=S)NC(=O)c2ccco2)cc1,33.4% (active)
7,Cc1ccccc1NC(=O)c1ccccc1NS(=O)(=O)c1cccc2cccnc12,8.21%
8,O=C1C=C(c2ccc(Cl)cc2)C(=O)N1Nc1ccccc1,99.5% (active)
9,Cc1cc(C)c([N+](=O)[O-])cc1-c1ccc(/C=N/NC(=O)c2nonc2N)o1,8.91%
10,O=c1cc(-c2ccccc2)nc(N2CCCCC2)[nH]1,45% (active)
11,CCCc1nc2ccccc2c(C(=O)OCC(=O)c2ccc3c(c2)NC(=O)CO3)c1CC,2.23%
12,COC(=O)Cc1cc(=O)oc2c(C)c(O)ccc12,7.59%
13,COc1ccc(/C=C2\CCCC3C2=NN(C(=O)c2scnc2C)C3c2ccc(OC)cc2)cc1 (configuration not stated),9.28%
14,COc1ccc(CCNC(=O)c2ccco2)cc1,14.4%
15,N#Cc1ccsc1NC(=O)CN1CCCCC1,3.25%
16,Cc1n[nH]c(=O)n1-c1ccc(Oc2ccccc2)cc1,20.1%
17,COCCCNCC(=O)Nc1sc(C)c(C)c1C(=O)OC,5.81%
18,NC(=O)c1nsc(C(=O)N(CC(=O)NCc2ccc(F)cc2)Cc2ccco2)c1N,-18.4%
19,CCC(c1nnnn1Cc1ccco1)N(CCc1ccccc1)Cc1cc2cccc(C)c2[nH]c1=O (configuration not stated),52.5% (active)
20,C=CCCC(=O)Nc1nc(C)c(-c2csc(Nc3ccc(Cl)cc3)n2)s1,50.3% (active)
